From PubChem BioAssay
The list is not random: actives were taken first. Their share in the collection is about 22%.
cytoskel mod: cytoskeleton assembly modification. HUVEC TNFa F-actin phalloidin imaging, high content. inhibition, % at 2 µM. actives 0.18% (n = 91,000);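 active = inhibition above the batch mean plus 3 SD and confirmed as a hit by visual image inspection, cut at about 30% in these data, passing the limit was not always enough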
CYP2C19 act: activators of human cytochrome P450 2C19. P33261. recombinant CYP2C19, luciferin-H EGE luminescence; stronger effect = higher value; 0 = fully inhibited enzyme, 1 = untreated enzyme. activation factor at 5 µM. 96,000 tested, under 10 active;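 active = activation factor of at least 2 at 5 µM in the primary screen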;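 note: 0 = wells with 2.5 mM tranylcypromine and 1 = vehicle-only wells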
CYP2C9 act: increases human cytochrome P450 2C9 activity | recombinant CYP2C9, luciferin-H conversion, luminescence; stronger effect = higher value; factor 1 = untreated enzyme, 0 = blocked | activation factor at 5 µM | P11712 | actives 1.4% (n = 96,000);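 active = activation factor of 2 or more for CYP2C9 at a 5 µM dose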;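 note: 0 = sulfaphenazole-blocked wells and 1 = vehicle-only wells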
Target sequence (P11712 whole entry, looked up): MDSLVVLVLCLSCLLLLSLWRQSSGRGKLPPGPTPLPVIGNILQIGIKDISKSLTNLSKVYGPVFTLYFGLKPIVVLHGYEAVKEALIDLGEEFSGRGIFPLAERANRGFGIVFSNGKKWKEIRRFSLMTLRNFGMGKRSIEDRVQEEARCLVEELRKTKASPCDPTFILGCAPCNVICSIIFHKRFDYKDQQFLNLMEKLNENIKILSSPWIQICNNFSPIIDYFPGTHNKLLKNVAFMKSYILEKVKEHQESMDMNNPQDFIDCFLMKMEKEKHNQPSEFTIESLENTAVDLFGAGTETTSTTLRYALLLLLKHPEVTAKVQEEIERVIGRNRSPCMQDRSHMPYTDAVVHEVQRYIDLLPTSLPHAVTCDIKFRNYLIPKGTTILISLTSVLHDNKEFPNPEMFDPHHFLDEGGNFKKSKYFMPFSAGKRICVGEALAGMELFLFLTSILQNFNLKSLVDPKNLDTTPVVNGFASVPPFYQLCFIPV
CYP2C19 inh: blocks human cytochrome P450 2C19 | AID 778 | actives 21% (n = 96,000) | P33261 | CYP2C19 Supersomes, luciferin-H EGE luminescence, 30 min | inhibition, % at 5 µM;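 active = CYP2C19 inhibition above a set limit at 5 µM in the primary screen, cut at about 50% in these data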;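 note: plate controls were negative control wells for no effect and 2.5 mM tranylcypromine positive control for full effect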
E-sel TNF inh: TNF alpha driven E-selectin expression inhibition; inhibition, % at 2 µM; HUVEC TNFa-induced E-selectin immunofluorescence, high content; AID 1246; actives 0.71% (n = 120,000);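 active = inhibition above the batch mean plus 3 SD, and confirmed as a hit on visual image review, cut at about 43% in these data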;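 note: 0% = TNF-stimulated DMSO wells and 100% = unstimulated control wells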
CYP2C9 inh: inhibitors of human CYP2C9 | P11712 | CYP2C9 Supersomes, luciferin-H conversion, luminescence | inhibition, % at 5 µM | actives 20% (n = 96,000) | AID 777;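 active = blocking of liver enzyme CYP2C9 beyond about 50% at 5 µM, limit read from the data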
* hit, by the source's call; x = no result given.

SMILES	cytoskel mod	CYP2C19 act	CYP2C9 act	CYP2C19 inh	E-sel TNF inh	CYP2C9 inh
CC1(C)CC(O)C(C)(C)N1O (stereo not drawn)	6	0.8	1.1	24	x	-10
Cn1c(=O)n(C)c2cc(S(=O)(=O)NCCc3ccccc3)ccc21	x	0.6	0.9	35	8	5
CC(=O)Nc1ccc(NC(=O)Oc2ccccc2)cc1	16	0.9	0.9	10	35	10
CCN=c1sc2ccccc2n1CC(O)COc1ccccc1 (stereo not drawn)	-13	0	0.1	99*	21	93*
C1CC1Cc1noc(CN2CCN(C3C4CC5CC(C4)CC3C5)CC2)n1 (stereo not drawn)	x	x	x	x	3	x
O=C(COC(=O)C1CCCN1C(=O)c1cccs1)Nc1ccc2c(c1)OCO2 (stereo not drawn)	9	0.7	0.5	31	16	46
COc1ccc(CNC(=O)C2CCCN(S(=O)(=O)c3c(C)nn(C)c3C)C2)cc1 (stereo not drawn)	-5	0.8	0.9	19	9	6
COc1ccc(CC(=O)OCC(=O)NCc2ccccc2Cl)cc1	x	x	x	x	1	x
COc1cc2c(=O)nc3n(c2cc1OC)C(c1ccccc1)N=C(N)N3 (stereo not drawn)	x	0.6	1.1	37	-12	-8
c1ccc(Oc2ccc(-n3cnnn3)cc2)cc1	-16	0.2	0.6	82*	-7	43
C/C(NCCN1CCOCC1)=C(\C#N)C(N)=O	2	x	x	x	2	x
NNC(=O)c1cc2c(N3CCC(Cc4ccccc4)CC3)ncnc2s1	x	x	x	x	-56	x
O=C(COC(=O)c1ccccc1NC(=O)c1ccco1)Nc1ccc2c(c1)OCO2	4	0.8	0.4	17	x	58*
CCOC(=O)C1CCCN(Cc2cc(OC)c(O)c(OC)c2)C1 (stereo not drawn)	x	0.9	1.1	11	-31	-6
CCc1cc(OCCN2C(=O)NC(C)(C)C2=O)ccc1Cl	-20	0.3	0.6	74*	17	42
O=C(Nc1ccc2c(c1)OCCO2)c1cc2sccc2n1Cc1ccc(F)cc1	-8	0.4	0.2	60*	-10	78*
O=C(Nc1cccnc1)C1CC(c2ccc(Cl)c(Cl)c2)=NO1 (stereo not drawn)	x	0.1	0.4	94*	-7	56*
O=C(Nc1nc(COc2ccccc2)cs1)C12CC3CC(CC(C3)C1)C2	5	0.4	0	56*	8	96*
c1ccc(NCc2cccnc2)cc1	8	0.9	0.9	10	36	6
CCOc1cccc(OCCOCCn2cnc3ccccc3c2=O)c1	2	0.1	0.1	94*	27	86*
O=C(Nc1ccc(Cl)c(Cl)c1)N(Cc1cccnc1)Cc1ccco1	4	0	0	99*	x	100*
Cc1ccc(C)c(N2CCN(C(=O)c3ccc(NS(=O)(=O)c4c(C)noc4C)cc3)CC2)c1	49	0.9	0	7	12	97*
CC(=O)c1oc2ccccc2c1N	x	0.9	0.9	12	-24	6
CC(=O)c1cnn(-c2cc(Oc3ccccc3C)ncn2)c1C	13	0.8	0.6	21	-7	42
CCC(C(=O)NCc1ccco1)N(C(=O)CNS(=O)(=O)c1ccccc1)C1CCCCC1 (stereo not drawn)	8	0.3	0.6	71*	-2	37
SMILES	cytoskel mod	CYP2C19 act	CYP2C9 act	CYP2C19 inh	E-sel TNF inh	CYP2C9 inh
Cc1occc1C(=O)N1CCN(c2ccccc2)CC1	x	x	x	x	12	x
COc1cc(-c2nnc3sc(Cc4ccccc4)nn23)cc(OC)c1OC	12	0.6	0.5	43	-9	52*
CNC(=S)N(Cc1ccco1)Cc1cc2cc(OC)ccc2[nH]c1=O	x	x	x	x	-14	x
Cc1[nH]c2ccccc2c1CN1CCc2ccccc2C1	-8	0.6	1	38	4	0
COc1ccc(C2(C(=O)N3CCOCC3)CCOCC2)cc1OC	-11	1	1.1	2	x	-9
O=C(c1ccccc1)N1CCN(Cc2ccccc2)CC1	6	x	x	x	10	x
Cc1nc(OCC(=O)c2ccc(Cl)cc2)c(C#N)c2c1COC(C)(C)C2	1	0.5	0.8	52*	-1	18
Cc1cccc(N2CCN(C(=O)c3cc4c(=O)n(C)c5ccccc5c4n3C)CC2)c1C	4	1.1	1.1	-8	17	-14
O=C(COc1nc2ccccc2nc1N1CCOCC1)N1CCc2ccccc21	-26	1.2	1	-19	-1	3
COc1cccc(C(=O)Nc2nnc(-c3cccs3)s2)c1	12	0.7	0.3	30	-11	70*
COc1ccc(Cn2c(CCC(=O)Nc3ccc(C)c(C)c3)nc3cccnc32)cc1	17	0.4	0	64*	6	98*
O=C(NCCCN1CCOCC1)c1cc(-c2ccc3c(c2)OCO3)nc2ccccc12	x	0.9	0.5	12	x	54*
O=C(COc1ccccc1Cl)Nc1cc(Cl)ccc1Oc1ccccc1	1	1	0.9	-2	-24	11
Cn1c(NCC(O)c2ccccc2)nc2c1c(=O)n(Cc1ccc(Cl)c(Cl)c1)c(=O)n2C (stereo not drawn)	-17	x	x	x	-9	x
CCOC(=O)COc1ccc(/C=C2/SC(=Nc3ccccc3)N(Cc3cccnc3)C2=O)cc1OC	8	0.4	0.2	55*	22	75*
COc1cc(NS(=O)(=O)c2ccc(Br)cc2)c(OC)cc1NC(=O)c1ccco1	-2	0	0	98*	13	100*
CC1(C)Cc2noc(N)c2C(C)(C)N1O	0	x	x	x	-6	x
C=C(C)CSc1nnc(CCNC(=O)OC(C)(C)C)o1	-6	0.1	0.7	87*	0	34
CC(=O)CSc1ncnc2c1cnn2-c1ccccc1	x	x	x	x	-42	x
CCn1c(SCc2nc3ccccc3[nH]2)nnc1-c1cnccn1	-9	0.1	0.9	91*	x	8
CC[n+]1c(/C=C2\C=C(C)CC(C)(C)C2)sc2ccccc21	10	0.9	0.9	5	-38	11
O=C(NCc1cccnc1)c1cc(Sc2cccc(Cl)c2)nc2ccccc12	x	x	x	x	-22	x
Cc1cccnc1Nc1nc(-c2ccc(O)c(O)c2)cs1	-12	0.3	0.2	66*	5	76*
Cc1ccc(C2CC(=O)N(c3ccc(F)cc3)C3=C2C(=O)CCC3)cc1 (stereo not drawn)	23	0.8	0.7	17	100*	29
O=C(c1cccnc1)N1C2C=CC(C2)C1(C(F)(F)F)C(F)(F)F (stereo not drawn)	-5	1.2	1.3	-21	-23	-34
CC(C)CNC(=O)CN(C1CCCCC1)S(=O)(=O)c1ccccc1	5	0.4	0.1	58*	x	92*
Cc1ccc(-c2noc(CSc3nnc(-c4ccncc4)n3-c3ccc(C)cc3)n2)cc1	24	0.1	0.2	86*	-30	84*
